Assay outcomes: PubChem BioAssay, Buhrlage Lab, Dana-Farber Cancer Institute and Novartis Institutes for BioMedical Research (Cambridge, Mass)
USP28 block = human USP28 deubiquitinase inhibition | purified USP28, Ub-rhodamine cleavage fluorescence, 30 min | Q96RU2 | AID 1645857 | inhibition, % at 25 µM | 3% of 47,000 active
USP30 block = inhibitors of human USP30 deubiquitinase; 5.3% of 47,000 active; purified USP30, Ub-rhodamine cleavage fluorescence; AID 1645860; inhibition, % at 25 µM
USP8 inh = human USP8 deubiquitinase inhibition. purified USP8, Ub-rhodamine cleavage fluorescence, 30 min. inhibition, % at 20 µM. 4.2% of 47,000 active
USP17 inh = human USP17-like deubiquitinase inhibition | A8MUK1 | purified USP17, Ub-rhodamine cleavage fluorescence, 3 h | inhibition, % at 50 µM | 6.5% of 47,000 active | AID 1645855
USP10 block = blocks human USP10 ubiquitin-rhodamine cleavage | purified USP10, Ub-rhodamine fluorescence, 60 min | 1.1% of 47,000 active | inhibition, % at 20 µM | AID 1645856 | Q14694
* marks the source's active call; other numbers are inactive results; x = no result shown. Hits are enriched below; roughly 14% of the tested compounds scored in any of these assays. Rule as the data show it: active = inhibition above about 30%; inactive = the rest.

SMILES | USP28 block | USP30 block | USP8 inh | USP17 inh | USP10 block
CCc1nc(-c2ccc(-n3ccc(C(=O)N(C)C4CCCCC4)n3)cc2)no1 | 12 | 0 | -2 | 5 | 0
O=C(Cn1cnc2cc3c(cc21)OCCCO3)NC1CCCCC1 | -8 | -18 | 23 | 0 | -3
Nc1cc(OC(=O)c2ccccc2)nn1S(=O)(=O)c1ccc(F)cc1 | -3 | 13 | -2 | 1 | 6
COc1cccc(N(C(=O)Cc2ccccc2OC)c2nc3ccccc3s2)c1 | 6 | -1 | 9 | -4 | 1
Cc1ccc(CNS(=O)(=O)c2cc3[nH]c4c(c3cc2C)C(=O)CCC4)cc1 | 44* | -29 | 8 | -22 | 0
O=C1OCC2=C1C(c1ccc3c(c1)OCO3)CC(=O)N2c1cccc(F)c1 (centres undefined) | -12 | 0 | -18 | -3 | 2
CCc1nc2c(NC(=O)Cc3cccc(C(F)(F)F)c3)cccn2n1 | 12 | 6 | -54 | -9 | -2
CCCN1C(=O)CCc2cc(NC(=O)c3ccccc3)ccc21 | 27 | 10 | 2 | 2 | 2
O=C(Nc1cc(F)c2nc(N3CCCC3)ccc2c1)c1ccco1 | 0 | -138 | 70* | 56* | -5
CCOc1ccc(NC(=O)COc2ccc(F)cc2)c2cccnc12 | -3 | -8 | 17 | 5 | -2
Cc1c(C(=O)N=CN(C)C)sc(C#N)c1-c1ccccc1 | 7 | 32* | 1 | 18 | -2
Cc1cc(OCC(=O)Nc2ccccc2C#N)nc(-c2ccc(F)cc2)n1 | -6 | -25 | -15 | 36* | -10
CCN1CCN(c2cc(C)c3cc(NC(=O)C4CC4)ccc3n2)CC1 | -11 | -8 | -5 | -13 | -1
CC(CCc1ccccc1)NC(=O)Cn1c(=O)c2cccn2c2ccccc21 (centres undefined) | 15 | 19 | -5 | 82* | 15
O=c1[nH]c(C2CCN(S(=O)(=O)c3ccc(S(=O)(=O)NC4CC4)cc3)CC2)nc2c1nnn2Cc1c(Cl)cccc1Cl | 6 | 12 | 32* | 28 | 31*
Cn1c(=O)c(-c2ccc(C(=O)NCc3cccc(Cl)c3)cc2)nc2cccnc21 | 19 | 82* | 43* | 67* | 11
COc1ccccc1C1=NC(c2ccc(C)cc2)N=C1C (centres undefined) | 6 | 24 | 5 | 32* | 7
Oc1cc(OCCN2CCOCC2)ccc1-c1[nH]ncc1-c1ccc(Br)cc1 | -15 | -70 | 76* | x | 2
COc1ccc(OCCN(C)Cc2c([C@@H]3CCCO3)[nH]c3ncccc23)cc1 | 10 | 21 | 24 | 6 | 1
Cc1noc(-c2ccnc(-n3ncc(C(=O)NC(C)c4ccc(F)cc4)c3C)c2)n1 (centres undefined) | 15 | 23 | 7 | 8 | 3
Cc1nn(-c2ccccc2)cc1-c1noc(C(=O)NCc2ccco2)n1 | 17 | 24 | 1 | 12 | 8
O=C(/C=C/c1ccc(F)cc1)N1CCCc2ccccc21 | 9 | 16 | -4 | 2 | 4
Cc1cc(C2CCCCN2C(=O)c2ccnn2C)nc2ccnn12 (centres undefined) | x | x | 1 | 0 | 0
CC(=O)Nc1cc2cc(-n3cccc3)ccc2oc1=O | 9 | -7 | 27 | 59* | 7
O=C1C/C(=C\c2ccc3c(c2)OCO3)Cc2ccccc21 | 30* | 9 | 6 | 23 | 9
SMILES | USP28 block | USP30 block | USP8 inh | USP17 inh | USP10 block
Cc1ccc2nc(NC(=O)CN3CCC(C(N)=O)CC3)sc2c1 | 3 | 19 | 1 | 6 | 0
COc1cc(CN(C(=O)c2oc3cc(C)ccc3c2C)c2ccccn2)cc(OC)c1OC | 11 | -10 | 32* | 17 | 10
Cc1ccc(S(=O)(=O)NCc2cnn3ccccc23)c(C)c1 | 1 | -1 | 11 | 2 | -2
Cc1ccc(NC(=O)c2nnn(CC(=O)Nc3cccc(C)c3C)c2N)cc1C | 27 | 38* | 72* | 27 | 36*
CCNc1nc(SCC(C)=O)nc2sc3c(c12)CCC(C)C3 (centres undefined) | 20 | 34* | 2 | 58* | 5
Cc1ccc(CNc2nc3nc(C)c(CCC(=O)N4CCCCC4)c(=O)n3[nH]2)cc1 | 14 | 27 | 24 | x | 1
O=C(c1ccccc1)N1CC[C@@H]2CN(C(=O)NC3CCCCC3)[C@@H]2C1 | 11 | 20 | 26 | 17 | 4
CCCn1nnc2cc(S(=O)(=O)N3CCCC(C(=O)NCCc4ccco4)C3)ccc21 (centres undefined) | 10 | -52 | 23 | 39* | -8
CC1=C(C(=O)Nc2ccc(C)cc2)C(c2ccncc2)n2c(nc3ccccc32)N1 (centres undefined) | 1 | 1 | -2 | -7 | -2
Cc1ccc(NC(=O)/C=C/c2cccc(C(F)(F)F)c2)c(O)c1 | 27 | 45* | 1 | 58* | 6
Cc1cccc(NC(=O)Nc2ccc(C)n(CC(=O)Nc3ccc(C)c(C)c3)c2=O)c1 | -3 | -14 | 74* | -8 | 42*
